FBW7 act: FBW7 E3 ligase activators, primary screen, biochemical, AlphaScreen, human; AlphaScreen FBW7–phospho-cyclin E peptide binding, activator screen; normalized activity (activation), % at 26.1 µM; 650,000 compounds, 0.13% hits; AID 1259310, 2017; in the data active means normalized activity above about 1.9%;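 further: purified mutant Fbw7 with reduced substrate affinity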
MITF inh: MITF inhibitors, primary screen, biochemical, AlphaScreen, human; Microphthalmia-associated transcription factor (Homo sapiens), O75030; AlphaScreen MITF homodimerization, bead proximity signal; inhibition, % at 2.6 µM; 650,000 compounds, 0.91% hits; in the data active means inhibition above about 50%
TEAD-YAP block: TEAD-YAP interaction inhibition, primary screen, TEAD-YAP interaction inhibitor project, luminescence, HEK-TIYL cells; TEAD-Gal4/YAP UAS-luciferase luminescence; inhibition, % at 9.12 µM; 640,000 compounds, 1.4% hits; in the data active means inhibition above about 32%
GPR151 activ: activators of human GPR151, primary screen, cell-based, PathHunter beta-arrestin, luminescence | activation, % at 11.2 µM | AID 1508602, 2020 | 650,000 compounds, 1% hits | G-protein coupled receptor 151 (Homo sapiens), Q8TDV0 | PathHunter beta-arrestin GPR151 cells; in the data active means activation above about 4.9%
Target sequence (Q8TDV0 whole entry, looked up): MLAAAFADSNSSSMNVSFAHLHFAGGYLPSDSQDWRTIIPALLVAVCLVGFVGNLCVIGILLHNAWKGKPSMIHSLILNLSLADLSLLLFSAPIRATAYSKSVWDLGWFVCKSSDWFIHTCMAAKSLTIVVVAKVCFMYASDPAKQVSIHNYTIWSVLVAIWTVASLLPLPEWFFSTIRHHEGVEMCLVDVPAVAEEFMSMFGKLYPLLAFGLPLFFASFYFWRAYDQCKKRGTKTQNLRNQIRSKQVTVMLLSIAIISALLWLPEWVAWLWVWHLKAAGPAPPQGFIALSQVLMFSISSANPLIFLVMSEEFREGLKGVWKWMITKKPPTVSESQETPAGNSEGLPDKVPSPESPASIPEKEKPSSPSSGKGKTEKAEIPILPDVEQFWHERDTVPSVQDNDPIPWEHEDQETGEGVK
Of the large screens only hits and unclear results are named; the others gave an inactive call. A selection: hits, their analogues and other compounds. The true share with any hit is near 3.5%.

COc1cccc(CN(CC2CCN(C)CC2)C(=O)Nc2ccc(-c3cn[nH]c3)cc2)c1	none
COc1ccc2cc(CN(Cc3ccccc3)C(=O)c3ccncc3)c(=O)[nH]c2c1	TEAD-YAP block 51.4
Cc1csc(NC(=O)CSc2nnc(-c3cccnc3)n2-c2cccc(C)c2C)n1	none
COc1ccccc1OCCOc1c(I)cc(/C=C2/C(=N)N3N=C(C(C)C)SC3=NC2=O)cc1OC	none
CCN(CC)CCCNC(=S)Nc1cccc(Cl)c1	none
Cc1nc2cc(N3CCN(C)CC3)c(NC(=O)C3CC3)cc2c(=O)n1Cc1ccccc1	TEAD-YAP block 34
COc1cc(Nc2nc(NCCCN3CCCC3=O)c3ncn(-c4ccccc4)c3n2)cc(OC)c1OC	TEAD-YAP block 48.7
CCOC(=O)C1CCN(C(=O)COC(=O)c2cc(O)c(O)c(O)c2)CC1	MITF inh 90.0
O=C(CSc1ccc(-c2ccco2)nn1)Nc1cccc(Cl)c1	none
CCC(CC)C(=O)Nc1cccc(C(=O)Nc2ccc3c(c2)OCCO3)c1	none
c1ccc2c(c1)nc(NCCCN1CCOCC1)c1nc3ccccc3n12	none
CCCCCOS(=O)(=O)c1ccc(N2CCCC2=O)cc1	none
COc1ccc(C(=O)NCCOc2cc(C)cc(C)c2)cc1OC	none
O=C(N/N=C/C=C\c1ccco1)c1ccncc1	none
COc1ccc(CN2CCN(C(=O)c3cccc4ccccc34)CC2)cc1OC	none
O=C(CSc1cccc[n+]1[O-])N1CCC(Cc2ccccc2)CC1	none
COc1ccc(CNC(=O)c2c(C)[nH]c(C(C)=O)c2C)cc1	TEAD-YAP block 58.2
Cc1ccn2c(-c3csc(Nc4ccc(Cl)cc4)n3)c(C)nc2c1	TEAD-YAP block 55
Cc1ccc(-n2c(=O)[nH]cc(C(=O)Nc3cccc(Br)c3)c2=O)cc1C	none
CN1CCN(c2ccc(CNS(=O)(=O)Cc3cccc(C(F)(F)F)c3)cc2)CC1	TEAD-YAP block 38.2
CC(=O)Nc1ccc(CN2CCc3c([nH]c4ccccc34)C2c2ccccn2)s1 (configuration not stated)	TEAD-YAP block 34
COc1cccc(/C=N/NC(=O)CCCCC(=O)N/N=C/c2cccc(OC)c2)c1	TEAD-YAP block 73.6
COC(=O)c1cnn2c(C)c(Cc3ccc(F)cc3)c(C)nc12	TEAD-YAP block 36
CCCNc1nc(Nc2nc3ccccc3n2C)nc2c1ncn2-c1ccsc1	none
O=c1c2sccc2nc(SCc2cccc([N+](=O)[O-])c2)n1CCc1ccc(Cl)cc1	none
CCN(c1ccc(OC)cc1)c1ncnc2nc[nH]c12	TEAD-YAP block 37
CCOc1ccc(-c2nc(CSCC(=O)NCCN3CCCC3)c(C)o2)cc1	TEAD-YAP block 34
COc1cc(CN2CCN(Cc3ccc(Br)cc3)CC2)cc(OC)c1O	none
COc1ccccc1CN1CCN2C(=O)[C@H](Cc3ccc(O)cc3)NC(=O)[C@H]2C1	none
O=C(NCc1cccnc1)/C(=C\c1cccc(Oc2ccccc2)c1)S(=O)(=O)c1ccccc1	TEAD-YAP block 82
CCOc1cc(C=C2C(=O)NC(=O)NC2=O)ccc1OC	none
COc1ccccc1NC(=O)N1CCC(Oc2ccc(-c3ccc(N(C)C)nc3)cc2)CC1	TEAD-YAP block 35
CCOc1ccc(Br)cc1S(=O)(=O)n1nnc2ccccc21	none
c1ccc(N2CCN(c3nc(NCc4cccnc4)c4ncn(-c5ccsc5)c4n3)CC2)nc1	TEAD-YAP block 50.9
CC(=O)c1cccc(-c2nc(NCc3nc4ccccc4[nH]3)c3ncn(C(C)C)c3n2)c1	TEAD-YAP block 67
COc1cccc(/C=C2\C(=O)NC(=O)N(c3ccccc3C)C2=O)c1OC	none
C/C(=C\c1ccccc1)c1nc2c(=O)n(C)c(=O)nc-2n(C)n1	TEAD-YAP block 34.4
CCOc1cc(CN2CCN(Cc3cccc(OC)c3OC)CC2)ccc1OC	none
COc1ccc(N(C)C2=NS(=O)(=O)c3ccccc32)cc1	TEAD-YAP block 45
CC(=O)Nc1ccc(S(=O)(=O)N2c3ccccc3C(C)=CC2(C)C)cc1	TEAD-YAP block 58.1
COc1ccc(NC(=O)c2cnc(N3CCN(c4ccccn4)CC3)c3ccccc23)cc1OC	TEAD-YAP block 84
O=C1OC(c2ccc(Cl)cc2)=C/C1=C\c1ccco1	MITF inh 53
O=C(NC1CCN(Cc2ccccc2)CC1)c1ccc2nc(N3CCN(Cc4ccc5c(c4)OCO5)CC3)sc2c1	TEAD-YAP block 44
CNC(=O)c1ccccc1Nc1cc(Nc2ccc(OC3CCN(C)CC3)cc2OC)ncc1C(F)(F)F	TEAD-YAP block 74
CC1CCC(NC(=O)c2ccccc2N)CC1 (configuration not stated)	none
CCCn1c(NC(=O)c2cccc(S(=O)(=O)N(C)C(C)C)c2)nc2ccccc21	TEAD-YAP block 34
COc1ccc(-c2cn(-c3ccccc3)c3[n+]2CCS3)cc1	TEAD-YAP block 32
O=C(CSc1nc2c(c(=O)n1Cc1ccccc1)SCC2)NCc1ccccc1	none
CCOC(=O)c1cnc2c(OC)cccc2c1Nc1ccc(OC)c(OC)c1	TEAD-YAP block 45
CCc1c(C)sc2nc(C(C)C)n3c(=O)[nH]nc3c12	none
COc1cccc(/C=N/NC(=O)c2cccc(NC(=O)c3ccccc3F)c2)c1O	TEAD-YAP block 64
O=C(CNC(=O)c1ccccc1F)N=Nc1c(O)[nH]c2ccc([N+](=O)[O-])cc12	none
COc1ccc(-c2noc(CN(Cc3ccccn3)CC3CCCO3)n2)c(OC)c1OC (configuration not stated)	TEAD-YAP block 39
CCOC(=O)CSCc1nc(-c2ccc(C)cc2)oc1C	TEAD-YAP block 80
O=C(NC1CCN(Cc2ccccc2)CC1)c1ccc2nc(-c3csc4ccccc34)sc2c1	none
C/C=C/COC(=O)c1[nH]c2c(c1C)C(=O)CC(c1ccco1)C2 (configuration not stated)	TEAD-YAP block 57
NS(=O)(=O)c1ccc(Nc2nccc(-c3cccc(OCCN4CCCCC4)c3)n2)cc1	TEAD-YAP block 68
Clc1nc(NCc2nc3ccccc3[nH]2)c2ncn(-c3ccccc3)c2n1	none
COc1ccccc1/C=C1\C(=O)ON=C1C	MITF inh 71
c1ccc(CCNc2ncnc3ccccc23)cc1	none
CCCS(=O)(=O)N1CC(=O)N(c2ccccc2CC)C(C)(C(=O)NC2CCCCC2)C1 (configuration not stated)	none
CNC1=C(N(Cc2ccc(Cl)c(Cl)c2)C(C)=O)C(=O)c2ccccc2C1=O	TEAD-YAP block 83
OCCCCNCc1c(F)cccc1Cl	none
O=C1CSc2cc(S(=O)(=O)NCc3cccnc3)ccc2N1	none
O=C(O)c1ccc2c(c1)C(=O)N(Nc1ccccc1[N+](=O)[O-])C2=O	TEAD-YAP block 47.7

From PubChem
